# Data from the supplement of paper PMC8728848.
# The sample as a whole holds a higher share of the strongest signals than the screen did.
# B1: Na-CTL-1 (Necator americanus) (protein)
# chain: MQRSFLLLLVVLAGAWAVNTTIPLKLMGGFTPMKYQCVGRVSDIWADVLFLIESSDMITKSGFRQVIAFITATTKKMTIGQDEKQTRVGFITYGEEAKLIYDLDHWRSTEKLSDLVQKIPYVKSSGTNIAAAIALANKVFNSPTHRPNVPKVMVIVANGLKKGSQNPIPVATAFKDFGGIIITIEYTQYDNIQVPILKKIASEGYNIRSNDEDFSVRTLTNMLLQANCFCPDHYVPFRVNNPEFGCFVTAKIPSMWRDAAEMCRAVEEGKLVKVENEEKAAFIMKLVGPKKEAWIGLRYYGNKFQWTDGTKLNADDFNLWPEDIKELNGPHCVSMYQDQKDKKYYWRAGKCLEDMRYVCEVQPCSASNYCSEPVFMYRQKHRALLPAPPPPPN
# Experiments:
# Test in all cases: glycan array binding signal (z-score within array); higher = stronger binding
# Details in all cases: glycan notation: IUPAC condensed, linker removed
# GalNAc(b1-4)GlcNAc = biological target: GalNAc(b1-4)GlcNAc
# In short: (§1)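 Columns mapping to the same glycan were averaged after glycan names were converted to IUPAC-condensed notation. The data come from 3228 arrays in the Consortium for Functional Glycomics database, limited to those with an available protein sequence. Binding is reported as a within-array Z-score averaged across arrays of one protein sequence and across linkers.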
# [1] = biological target: Glc(a1-4)Glc(a1-4)Glc(a1-4)Glc
# In short: as §1
# [2] = biological target: GlcNAc(b1-2)[GlcNAc(b1-4)]Man(a1-3)[GlcNAc(b1-4)][GlcNAc(b1-2)[GlcNAc(b1-6)]Man(a1-6)]Man(b1-4)GlcNAc(b1-4)[Fuc(a1-6)]GlcNAc
# In short: as §1
# [3] = biological target: GlcNAc(b1-3)Gal(b1-4)GlcNAc
# In short: as §1
# [4] = biological target: GlcNAc(b1-3)Gal(b1-4)GlcNAc(b1-3)Gal(b1-4)GlcNAc(b1-3)Gal(b1-4)GlcNAc(b1-2)[GlcNAc(b1-3)Gal(b1-4)GlcNAc(b1-3)Gal(b1-4)GlcNAc(b1-3)Gal(b1-4)GlcNAc(b1-6)]Man(a1-6)[GlcNAc(b1-3)Gal(b1-4)GlcNAc(b1-3)Gal(b1-4)GlcNAc(b1-3)Gal(b1-4)GlcNAc(b1-2)Man(a1-3)]Man(b1-4)GlcNAc(b1-4)[Fuc(a1-6)]GlcNAc
# In short: as §1
# [5] = biological target: GlcNAc(b1-3)[GlcNAc(b1-6)]Gal(b1-4)GlcNAc
# In short: as §1
# [6] = biological target: Man(a1-2)Man(a1-2)Man(a1-3)Man
# In short: as §1
# [7] = biological target: Man(a1-2)Man(a1-3)[Man(a1-6)]Man(a1-6)[Man(a1-2)Man(a1-3)]Man(b1-4)GlcNAc(b1-4)GlcNAc
# In short: as §1
# Man(a1-6)Man = biological target: Man(a1-6)Man
# In short: as §1
# [8] = biological target: Neu5Ac(a2-3)Gal(b1-3)GalNAc(b1-4)[Neu5Ac(a2-3)]Gal(b1-4)Glc
# In short: as §1
# [9] = biological target: Neu5Ac(a2-3)Gal(b1-3)[Fuc(a1-4)]GlcNAc(b1-3)Gal(b1-3)[Fuc(a1-4)]GlcNAc
# In short: as §1
# Neu5Ac(a2-3)Gal(b1-4)Glc = biological target: Neu5Ac(a2-3)Gal(b1-4)Glc
# In short: as §1
# [10] = biological target: Neu5Ac(a2-3)[GalNAc(b1-4)]Gal(b1-4)GlcNAc
# In short: as §1
# Neu5Ac(a2-6)Gal(b1-4)Glc = biological target: Neu5Ac(a2-6)Gal(b1-4)Glc
# In short: as §1
# [11] = biological target: Neu5Ac(a2-6)Gal(b1-4)GlcNAc(b1-2)Man(a1-3)[Neu5Ac(a2-6)Gal(b1-4)GlcNAc(b1-2)Man(a1-6)]Man(b1-4)GlcNAc(b1-4)[Fuc(a1-6)]GlcNAc
# In short: as §1
# [12] = biological target: Neu5Ac(a2-6)GlcNAc(b1-4)GlcNAc(b1-4)GlcNAc
# In short: as §1
# [13] = biological target: Neu5Ac(a2-8)Neu5Ac(a2-8)Neu5Ac(a2-3)Gal(b1-4)Glc
# In short: as §1
binder,measurement,setting,value
B1,glycan array binding signal (z-score),GalNAc(b1-4)GlcNAc,1.86
same,glycan array binding signal (z-score),[1],-0.045
same,glycan array binding signal (z-score),[2],-0.111
same,glycan array binding signal (z-score),[3],-0.383
same,glycan array binding signal (z-score),[4],1.69
same,glycan array binding signal (z-score),[5],-0.476
same,glycan array binding signal (z-score),[6],0.039
same,glycan array binding signal (z-score),[7],0.06
same,glycan array binding signal (z-score),Man(a1-6)Man,-0.528
same,glycan array binding signal (z-score),[8],0.065
same,glycan array binding signal (z-score),[9],-0.347
same,glycan array binding signal (z-score),Neu5Ac(a2-3)Gal(b1-4)Glc,2.35
same,glycan array binding signal (z-score),[10],-0.222
same,glycan array binding signal (z-score),Neu5Ac(a2-6)Gal(b1-4)Glc,-0.543
same,glycan array binding signal (z-score),[11],0.041
same,glycan array binding signal (z-score),[12],1.95
same,glycan array binding signal (z-score),[13],-0.34
